Assay results published in PubChem BioAssay (NCI).
The panel holds about 83,000 compounds, 20% with a hit somewhere; the sample as a whole holds those more often.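 Step 1: grow cells in 96-well plates. Step 2: add test compound at a single concentration. Step 3: incubate 48 h. Step 4: record percent growth.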 A number with no mark means an inactive call. Calls of active or inactive are those of the source. Rule for the calls: active = growth percent below 10; inactive = the rest.

The compounds below were run on RXF 393 renal (assay: NCI-60 one-dose screen, 48 h (100 = growth as untreated, 0 = no growth, -100 = all killed)). Conditions: 10 µM unless noted.
Work on `c1ccc2c(c1)oc1cc3sccc3nc12` yielded a growth of 109%.
Compound `CC1=C(C(=O)OCC2CCN(C(=O)OC(C)(C)C)CC2)[C@H](c2cccc(C#N)c2)C2=C(CC(C)(C)CC2=O)N1` has a growth of 83.2%.
For `O=C(c1nc2ccccc2[nH]1)C1C(c2ccc([N+](=O)[O-])cc2)C2CC3CCCCC3N2[C@@]12C(=O)Nc1cc(Cl)ccc12` (stereo partly drawn), the growth was 14.7%.
Work on `Nc1ccn(C2O[C@H](CO)[C@@H](O)[C@H]2O)c(=O)n1` (stereo partly drawn) yielded a growth of 50.1%.
For `Nc1ccc(-n2c(=O)oc3ccc(Cl)cc3c2=O)c(Cl)c1`, the growth was -6.99% (active).
`CC1=C(C(=O)OCC2CCN(C(=O)OC(C)(C)C)CC2)[C@@H](c2cccc(C#N)c2)C2=C(CC(C)(C)CC2=O)N1` was tested, and the growth was 71%.
With `N#Cc1c(N)nc2c(c1N)C(c1ccc(F)cc1)c1ccc(N)cc1O2` (stereo not drawn) the growth was 92.3%.
Compound `COc1ccc(Cn2c(Br)c3c(c2-c2cc(OC)c(OC)c(OC)c2)CCc2sc(NC(=O)c4ccc(OC)cc4)nc2-3)cc1` has a growth of 91.9%.
In the case of `O=c1cc(NC2CCN(CCCc3ccccc3)CC2)c2cc(Cl)ccc2o1`, the growth is reported as -25.3% (active).
In the case of `Brc1ccc(Oc2ccc(Nc3ncnc4onc(-c5ccccc5)c34)cc2)cc1`, the growth is reported as 103%.
Compound `NNC(=O)CNC(=O)Nc1n[nH]c(=S)s1` has a growth of 124%.
Compound `COc1ccc(Cn2c(Br)c3c(c2-c2cc(OC)c(OC)c(OC)c2)CCc2sc(NC(C)=O)nc2-3)cc1` has a growth of 32.3%.
For `COc1ccc(/C=C2\NC(=O)NC2=O)cc1O`, the growth was 111%.
In the case of `Cc1cc2c(c(C)c1Cl)C(=O)/C(=C/c1ccco1)O2`, the growth is reported as 124%.
For `O=C(Nc1ccc(N2CCNCC2)cc1)c1[nH]ncc1Nc1cc(Oc2ccccc2)ncn1`, the growth was -89.2% (active).
`CS(=O)(=O)Nc1ccc(C(=O)NC(C(=O)NO)c2ccc(-c3cccc(F)c3)cc2)cc1` (stereo not drawn) gave a growth of 106%.
In the case of `CC[C@]1(O)C[C@@H]2CN(CCc3c([nH]c4ccccc34)[C@@](C(=O)OC)(c3cc4c(cc3OC)N(C)[C@H]3[C@@](O)(C(=O)OC)[C@H](OC(C)=O)[C@]5(CC)C=CCN6CC[C@]43[C@@H]65)C2)C1`, the growth is reported as 22.1%.
`O=C(CN1C(=O)/C(=C\c2ccc(Cl)cc2)SC1=S)Nc1ncc(Cc2ccc(Cl)cc2)s1` showed a growth of 110%.
`CCCCC(O)(c1ccc(Cl)cc1)C(CN1CCOCC1)c1ccc(Cl)cc1` (stereo not drawn) gave a growth of 18.5%.
With `O=C(Nc1ccc(C23CC4CC(CC(c5ccccc5)(C4)C2)C3)cc1)c1cccs1` the growth was 77.5%.
`O=C(COc1cc(O)c2c(=O)cc(-c3ccccc3)oc2c1)Nc1ccccc1` showed a growth of 98.3%.
Work on `COc1cc(C(=O)Nc2ccc(-c3nc4ccccc4[nH]3)cc2)cc(OC)c1OC` yielded a growth of 28%.
`COC(=O)[C@@H]1CCCN1C(=O)[C@H]1CCCN1C(=O)[C@@H](Cc1c[nH]c2ccccc12)NC(=S)Nc1cc(C(F)(F)F)cc(C(F)(F)F)c1` gave a growth of 48.5%.
For `O=C(CCc1nnc2sc(-c3ccc(Cl)cc3Cl)nn12)c1nc2ncccc2[nH]1`, the growth was -93.1% (active).
`O=Cc1cc2ccccc2nc1Nc1nccs1` was tested, and the growth was 53.2%.
In the case of `O=C(CCc1nnc2sc(Cc3ccccc3Cl)nn12)c1nc2ncccc2[nH]1`, the growth is reported as 104%.
In the case of `NS(=O)(=O)c1ccc(CCN=C=S)cc1`, the growth is reported as -36.3% (active).
With `CCOc1cc(Cl)c(C(C)NC(=O)c2cccc(OC)c2)cc1OCC` (stereo not drawn) the growth was -95.8% (active).
`CN1CCN(Cc2ccc(C(=O)Nc3cncc(C#Cc4cnc5cccnn45)c3)cc2C(F)(F)F)CC1` was tested, and the growth was 50.5%.
For `COc1ccc2c(c1)C=C1CSCC3=Cc4cc(OC)ccc4OC13O2`, the growth was 5% (active).
`CN1CCN(Cc2ccc(NC(=O)c3cncc(C#Cc4nc(N)nc5[nH]ncc45)c3)cc2C(F)(F)F)CC1` showed a growth of 79.2%.
In the case of `COc1cc(C(=O)O/N=C(\N)Cc2cccc3ccccc23)cc(OC)c1OC`, the growth is reported as 7.59% (active).
`Nc1nc(-c2cnccn2)nn1-c1nc2ccccc2s1` was tested, and the growth was 110%.
In the case of `COC(=O)C1=C(C)NC(C)=C(C(=O)OC)C(N2C(=O)CCC2=O)C1` (stereo not drawn), the growth is reported as 104%.
`COc1ccc(Br)c(/C=C2\SC(=Nc3ccc(O)cc3)NC2=O)c1` gave a growth of 83.7%.
`COc1ccc(Cn2c(Br)c3c(c2Br)-c2nc(NC(=O)c4ccc(OC)cc4)sc2CC3)cc1` showed a growth of 57%.
`Nc1ncnc(N)c1NC(=O)c1ccc(OCc2ccccc2)cc1` showed a growth of 107%.
In the case of `CCOc1ccc(-c2nonc2NC(=O)c2cccc(C)c2)cc1OCC`, the growth is reported as 65.3%.
